# Unmarked numbers belong to inactive results. Inconclusive results are not listed. A call without a number means that no potency is given here. Active and inactive are the calls of the source. Unless noted, calls come from the whole dose curve; as a rule, active = well fitted curve in the direction sought with a large enough effect in the repeat runs; inconclusive = weak or mixed curves; inactive = no such curve, though single readings can be large; an effect the other way counts as inactive or inconclusive.
# Tests used:
# [1] = qHTS assay to identify small molecule antagonists of the androgen receptor (AR) signaling pathway using the MDA cell line in the presence of 0.5 nM R1881 - cell viability counter screen (AID 1259242); note: nearly all actives have a fitted effect of over 45% in size; note: potency is the fitted concentration of half-maximal effect
# In short: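 Steps: plate MDA-kb2 cells, rest 5 hr at 37C without CO2; pin in compounds in DMSO; add R1881 to 0.5 nM final; incubate 16 hr; add CellTiter-Fluor, 30 min; read fluorescence.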
# [2] = target: Estrogen receptor (Homo sapiens) (UniProt P03372); experiment: qHTS assay to identify small molecule antagonists of the estrogen receptor alpha (ER-alpha) signaling pathway using the BG1 cell line in the presence of 0.1 nM 17-beta-estradiol (AID 1259244); note: nearly all actives have a fitted effect of over 50% in size; note: potency is the fitted concentration of half-maximal effect
# Sequence of Estrogen receptor (Homo sapiens) (P03372 whole entry, looked up): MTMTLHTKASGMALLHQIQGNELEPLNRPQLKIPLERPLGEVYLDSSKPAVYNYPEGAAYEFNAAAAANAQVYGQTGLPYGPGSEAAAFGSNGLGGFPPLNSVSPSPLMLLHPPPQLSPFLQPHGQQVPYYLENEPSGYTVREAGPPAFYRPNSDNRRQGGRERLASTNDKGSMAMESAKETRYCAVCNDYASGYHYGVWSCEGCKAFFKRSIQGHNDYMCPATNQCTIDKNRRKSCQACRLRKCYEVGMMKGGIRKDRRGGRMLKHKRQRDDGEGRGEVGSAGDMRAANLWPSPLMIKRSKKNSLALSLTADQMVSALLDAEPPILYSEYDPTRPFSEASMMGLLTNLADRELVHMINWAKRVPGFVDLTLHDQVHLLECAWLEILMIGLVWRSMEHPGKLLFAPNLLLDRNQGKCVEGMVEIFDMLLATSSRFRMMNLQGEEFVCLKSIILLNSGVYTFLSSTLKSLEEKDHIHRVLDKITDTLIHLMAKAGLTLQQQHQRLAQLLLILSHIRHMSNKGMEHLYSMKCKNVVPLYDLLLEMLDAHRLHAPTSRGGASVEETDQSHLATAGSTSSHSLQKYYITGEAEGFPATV
# In short: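 Antagonist mode: compounds in DMSO are pinned onto VM7Luc4E2 reporter cells, 0.1 nM final 17beta-estradiol is added, and after 22 h at 37C luciferase luminescence is measured with ONE-Glo.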
# [3] = qHTS assay to identify small molecule phospholipidosis (PLD) inducers (AID 1259344; active = well fitted curve in the direction sought with a large enough effect; an effect the other way counts as inactive or inconclusive)
# In short: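 Image-based: LipidTOX Red pit count/intensity per well and per cell; HepG2, 24 h compound at 37 C, PFA fixation, Hoechst counterstain.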
# [4] = qHTS assay to identify small molecule HDAC inhibitors (AID 1259364);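 note: wild-type HCT-116 cells with endogenous class I/II HDAC activity; top concentration of the series differs between compounds; nearly all actives have a fitted effect of over 45% in size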
# In short: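 Cells (HCT-116, wild type) are seeded at 1,500 per well, incubated overnight, treated with compound in DMSO for 2 hr, then developed with HDAC-Glo I/II reagent for 30 min at room temperature.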
# [5] = qHTS assay to identify small molecule HDAC inhibitors - cell viability counter screen (AID 1259365); note: nearly all actives have a fitted effect of over 50% in size; note: potency is the fitted concentration of half-maximal effect
# In short: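 Viability readout: CellTiter-Glo luminescence. Wild-type HCT-116 cells, 2hr compound treatment following overnight attachment at 37 C.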
# [6] = qHTS assay to identify small molecule agonists of the sonic hedgehog signaling (Shh) pathway - cell viability counter screen (AID 1259366); note: nearly all actives have a fitted effect of over 50% in size; note: potency is the fitted concentration of half-maximal effect
# In short: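 Viability measured fluorometrically (CellTiter-Fluor, 1hr, 37C) in 3T3 Gli1-Luc reporter cells after 23hr compound exposure within a 24hr incubation at 37C/5% CO2.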
# [7] = qHTS assay to identify small molecule antagonists of the sonic hedgehog signaling (Shh) pathway - cell viability counter screen (AID 1259367); note: nearly all actives have a fitted effect of over 55% in size; note: potency is the fitted concentration of half-maximal effect
# In short: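 Tox21 library chemicals were tested on a Gli1-Luc NIH/3T3 clone (2,000 cells/well) stimulated by conditioned medium; viability was quantified as fluorescence from CellTiter-Fluor reagent added at 23 hr.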
# [8] = qHTS assay to identify small molecule agonists of the sonic hedgehog signaling (Shh) pathway (AID 1259368; calls by dose curve;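 note: NIH/3T3-derived 3T3Gli1-Luc cells carrying a stable Gli1-driven firefly luciferase reporter; series mostly up to about 92 µM; nearly all actives have a fitted effect of over 15% in size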)
# In short: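 Cells of a mouse NIH/3T3 clone stably expressing luciferase under the Gli1 transcriptional response element are exposed to test chemicals for 24 hr at 37 C. Pathway activation is detected as a rise in luminescence.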
# [9] = qHTS assay to identify small molecule antagonists of the sonic hedgehog signaling (Shh) pathway (AID 1259369; calls by dose curve; note: nearly all actives have a fitted effect of over 45% in size; note: potency is the fitted concentration of half-maximal effect)
# In short: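 Cells are plated and held 4hr at 37 C, compounds (DMSO) are pinned in, conditioned medium is added to stimulate the pathway, and after 24hr luciferase reagent is added for 30min before luminescence is read.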
# [10] = target: Estrogen receptor beta (Homo sapiens) (UniProt Q92731); experiment: qHTS assay to identify small molecule agonists of the estrogen receptor beta (ER-beta) signaling pathway (AID 1259377; active = well fitted activation curve with a large enough effect in the signal ratio in the repeat runs, not every such curve was filed as active; the % refers to the signal ratio)
# Sequence of Estrogen receptor beta (Homo sapiens) (Q92731 whole entry, looked up): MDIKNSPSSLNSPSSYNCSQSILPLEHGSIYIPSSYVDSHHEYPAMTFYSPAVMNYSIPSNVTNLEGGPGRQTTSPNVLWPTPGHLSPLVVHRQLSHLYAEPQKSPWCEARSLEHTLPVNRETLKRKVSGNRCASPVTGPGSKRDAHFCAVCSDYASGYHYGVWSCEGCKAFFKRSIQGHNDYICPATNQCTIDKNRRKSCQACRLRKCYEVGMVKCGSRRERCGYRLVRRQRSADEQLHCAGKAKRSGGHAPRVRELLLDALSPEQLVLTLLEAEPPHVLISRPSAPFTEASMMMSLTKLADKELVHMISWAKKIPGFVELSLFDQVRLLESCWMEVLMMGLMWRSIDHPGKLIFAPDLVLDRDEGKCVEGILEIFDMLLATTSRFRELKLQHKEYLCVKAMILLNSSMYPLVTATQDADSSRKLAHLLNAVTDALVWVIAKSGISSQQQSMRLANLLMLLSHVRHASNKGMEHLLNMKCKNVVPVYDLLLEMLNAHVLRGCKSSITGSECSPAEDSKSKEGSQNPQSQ
# In short: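 A UAS-controlled beta-lactamase reporter in ER-beta-UAS-bla HEK293T cells reports receptor activation. Compounds act for 16 hr at 37C in 2% charcoal-stripped serum, and a FRET substrate is read by fluorescence after 2 hours.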
# [11] = target: Estrogen receptor beta (Homo sapiens) (UniProt Q92731); experiment: qHTS assay to identify small molecule antagonists of the estrogen receptor beta (ER-beta) signaling pathway (AID 1259378; active = well fitted inhibition curve with a large enough effect in the signal ratio in the repeat runs, not every such curve was filed as active; the % refers to the signal ratio; note: potency is the fitted concentration of half-maximal effect)
# In short: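 ER-beta-UAS-bla HEK293T cells in 2% charcoal-stripped FBS medium treated with compound plus 1nM final 17-beta-estradiol for 16 hr at 37C. Beta-lactamase reporter read by FRET substrate fluorescence after 2 hours at room temperature.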
# [12] = qHTS assay to identify small molecule agonists of the androgen receptor (AR) signaling pathway in the presence of an antagonist - cell viability counter screen (AID 1259379); note: nearly all actives have a fitted effect of over 25% in size; note: potency is the fitted concentration of half-maximal effect
# In short: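 Cytotoxicity is assessed by CellTiter-Fluor in MDA-kb2 cells carrying an MMTV-driven luciferase reporter. Cells receive 3.0uM nilutamide plus compounds at 15 concentrations and incubate 16 hr at 37C without CO2 before fluorescence reading.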
# [13] = target: Estrogen receptor (Homo sapiens) (UniProt P03372); experiment: qHTS assay to identify small molecule agonists of the estrogen receptor alpha (ER-alpha) signaling pathway in the presence of an antagonist (AID 1259383; calls by dose curve; note: nearly all actives have a fitted effect of over 15% in size; note: potency is the fitted concentration of half-maximal effect; for activation: top concentration of the series differs between compounds)
# In short: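 Agonist-mode confirmation in the presence of the ER antagonist ICI-182,780 at 10.0nM final. Breast-derived VM7Luc4E2 reporter cells were exposed to compounds for 22hr, and ERE-driven luciferase was quantified by luminescence.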
# [14] = target: Androgen receptor (Homo sapiens) (UniProt P10275); experiment: qHTS assay to identify small molecule antagonists of the androgen receptor (AR) signaling pathway using the MDA cell line in the presence of 0.5 nM R1881 (AID 1259243); note: potency is the fitted concentration of half-maximal effect; nearly all actives have a fitted effect of over 50% in size
# Sequence of Androgen receptor (Homo sapiens) (P10275 whole entry, looked up): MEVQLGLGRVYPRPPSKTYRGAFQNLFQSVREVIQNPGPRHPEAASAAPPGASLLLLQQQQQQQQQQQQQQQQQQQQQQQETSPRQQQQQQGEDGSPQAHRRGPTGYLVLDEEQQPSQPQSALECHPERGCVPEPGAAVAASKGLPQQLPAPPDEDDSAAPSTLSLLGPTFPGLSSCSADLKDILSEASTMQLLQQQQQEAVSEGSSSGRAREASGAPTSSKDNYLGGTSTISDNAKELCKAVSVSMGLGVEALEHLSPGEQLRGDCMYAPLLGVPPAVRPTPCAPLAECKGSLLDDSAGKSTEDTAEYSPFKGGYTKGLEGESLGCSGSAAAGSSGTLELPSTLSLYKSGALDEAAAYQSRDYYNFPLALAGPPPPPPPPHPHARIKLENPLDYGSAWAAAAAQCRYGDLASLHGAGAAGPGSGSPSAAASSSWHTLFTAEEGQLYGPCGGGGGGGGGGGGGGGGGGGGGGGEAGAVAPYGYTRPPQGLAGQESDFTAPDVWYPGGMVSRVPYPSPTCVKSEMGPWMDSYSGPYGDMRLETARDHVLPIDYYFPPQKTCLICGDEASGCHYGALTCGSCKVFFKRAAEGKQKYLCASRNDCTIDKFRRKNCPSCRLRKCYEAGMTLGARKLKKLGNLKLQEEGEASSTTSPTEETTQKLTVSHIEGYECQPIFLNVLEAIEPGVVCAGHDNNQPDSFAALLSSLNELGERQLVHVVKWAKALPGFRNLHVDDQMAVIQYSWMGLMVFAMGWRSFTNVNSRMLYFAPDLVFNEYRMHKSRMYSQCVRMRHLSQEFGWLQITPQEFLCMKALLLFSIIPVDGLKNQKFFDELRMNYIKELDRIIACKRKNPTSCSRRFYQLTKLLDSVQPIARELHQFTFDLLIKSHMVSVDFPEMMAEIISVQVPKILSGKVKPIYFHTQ
# In short: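 Stably transfected MDA-kb2 cells express luciferase from an MMTV promoter bearing both AR and GR response elements. Compounds plus 0.5 nM R1881 (final) were incubated 16 hr at 37C without CO2, then luminescence measured.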
# [15] = target: Androgen receptor (Homo sapiens) (UniProt P10275); experiment: qHTS assay to identify small molecule agonists of the androgen receptor (AR) signaling pathway in the presence of an antagonist (AID 1259381; calls by dose curve; note: nearly all actives have a fitted effect of over 15% in size)
# In short: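 Agonist-mode confirmation screen: human MDA-kb2 cells stably expressing luciferase under an MMTV promoter bearing AR and GR response elements, co-treated with 3.0uM nilutamide (final). Luminescence measured after 16hr compound incubation.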
# [16] = qHTS assay to identify small molecule antagonists of the estrogen receptor beta (ER-beta) signaling pathway - cell viability counter screen (AID 1259382); note: nearly all actives have a fitted effect of over 55% in size; note: potency is the fitted concentration of half-maximal effect
# In short: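 Cytotoxicity counter screen multiplexed with the beta-lactamase antagonist assay: GripTite HEK293T ER-beta-bla cells were treated 16 hr with test chemicals in the presence of 1nM 17-beta-estradiol, and viability was measured by CellTiter-Glo.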
# [17] = qHTS assay to identify small molecule agonists of the estrogen receptor alpha (ER-alpha) signaling pathway in the presence of an antagonist - cell viability counter screen (AID 1259386);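 note: cells exposed to compounds for 22 h at 37 °C before the viability read; nearly all actives have a fitted effect of over 30% in size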; note: potency is the fitted concentration of half-maximal effect
# In short: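 Cytotoxicity was measured in parallel with the ERE-luciferase agonist screen, in the same wells. The cells were VM7Luc4E2, which endogenously express ER-alpha, and treatment was with compounds plus 10.0nM ICI-182,780 for 22hr.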
# [18] = qHTS assay to identify small molecule agonists or antagonists of the thyroid stimulating hormone receptor (TSHR) signaling pathway - wild type cell line counter screen (AID 1259384; calls by dose curve)
# In short: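 Wild-type Hek293 cells, 800/well, 18 h at 37C, then compound with Ro20-1724 for 30 min RT. cAMP by HTRF (cAMP-d2/anti-cAMP cryptate), 1 h RT, fluorescence read. 15 concentrations, triplicates.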
# [19] = target: Thyrotropin receptor (Homo sapiens) (UniProt P16473); experiment: qHTS assay to identify small molecule antagonists of the thyroid stimulating hormone receptor (TSHR) signaling pathway (AID 1259385; calls by dose curve; note: nearly all actives have a fitted effect of over 20% in size; note: potency is the fitted concentration of half-maximal effect)
# Sequence of Thyrotropin receptor (Homo sapiens) (P16473 whole entry, looked up): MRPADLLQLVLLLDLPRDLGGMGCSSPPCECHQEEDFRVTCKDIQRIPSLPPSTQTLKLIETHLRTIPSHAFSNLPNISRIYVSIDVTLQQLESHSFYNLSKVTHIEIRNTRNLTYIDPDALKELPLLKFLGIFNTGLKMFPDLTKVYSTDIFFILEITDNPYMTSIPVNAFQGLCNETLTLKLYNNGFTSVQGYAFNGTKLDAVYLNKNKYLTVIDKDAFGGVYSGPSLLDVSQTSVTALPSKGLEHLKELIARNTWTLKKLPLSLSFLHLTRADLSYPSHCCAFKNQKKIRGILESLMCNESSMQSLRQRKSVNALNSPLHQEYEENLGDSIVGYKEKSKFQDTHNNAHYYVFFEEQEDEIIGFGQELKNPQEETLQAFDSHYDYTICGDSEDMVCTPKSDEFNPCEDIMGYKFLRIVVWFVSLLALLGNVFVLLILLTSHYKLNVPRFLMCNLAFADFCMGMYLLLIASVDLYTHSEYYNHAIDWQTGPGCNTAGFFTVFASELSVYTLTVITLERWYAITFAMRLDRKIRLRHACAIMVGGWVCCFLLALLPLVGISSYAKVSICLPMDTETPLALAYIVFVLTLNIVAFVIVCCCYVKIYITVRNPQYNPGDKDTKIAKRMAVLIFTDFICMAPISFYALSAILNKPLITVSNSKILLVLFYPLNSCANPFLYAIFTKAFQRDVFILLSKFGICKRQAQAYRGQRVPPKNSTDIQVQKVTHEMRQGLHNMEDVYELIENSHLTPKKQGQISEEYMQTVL
# In short: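 TSHR-HEK293 cells (800/well) plated 18 h, then compounds with Ro20-1724 and TSH at 1.5 ng/mL final, 30 min at room temperature. cAMP quantified by HTRF (cAMP-d2/anti-cAMP-cryptate, 1 h); 15 concentrations in triplicate.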
# [20] = qHTS assay to identify small molecule agonists of the estrogen receptor beta (ER-beta) signaling pathway - cell viability counter screen (AID 1259380); note: nearly all actives have a fitted effect of over 30% in size; note: potency is the fitted concentration of half-maximal effect
# In short: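 Cytotoxicity is measured in parallel with the reporter screen: after 16 hr compound exposure at 37C and a 2 hr LiveBLAzer step, CellTiter-Glo is added to the same ER-beta-UAS-bla HEK293T wells and luminescence read after 30 min.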
SMILES,Potency [1],Potency [2],Potency [3],Potency [4],Potency [5],Potency [6],Potency [7],Potency [8],Potency [9],Potency [10],Potency [11],Potency [12],Potency [13],Potency [14],outcome [15],Potency [16],Potency [17],outcome [18],Potency [19],Potency [20]
CC(CCc1ccccc1)NCC(O)c1ccc(O)c(C(N)=O)c1 (configuration not stated),inactive,inactive,inactive,inactive,inactive,19.3 µM (active),17.2 µM (active),inactive,30.6 µM (active),inactive,inactive,inactive,inactive,,,,,,,
CCN(CC)c1ccc2c(-c3ccc(S(=O)(=O)O)cc3S(=O)(=O)[O-])c3ccc(=[N+](CC)CC)cc-3oc2c1,25.1 µM (active),,,,12.6 µM (active),9.99 µM (active),11.2 µM (active),inactive,inactive,inactive,inactive,12.6 µM (active),inactive,22.4 µM (active),inactive,inactive,7.07 µM (active),,,
CC(C)NC[C@@H](O)COc1ccc(CC(N)=O)cc1,inactive,inactive,inactive,inactive,inactive,inactive,inactive,inactive,,,,inactive,inactive,,,inactive,,inactive,inactive,
Cc1c(C)c2c(c(C)c1OC(=O)c1cccnc1)CC[C@@](C)(CCC[C@H](C)CCC[C@H](C)CCCC(C)C)O2,inactive,inactive,inactive,inactive,inactive,inactive,inactive,inactive,inactive,,,inactive,,,,inactive,inactive,inactive,inactive,inactive
CC(=O)CC(=O)Nc1ccc(S(=O)(=O)O)cc1,inactive,inactive,,inactive,inactive,inactive,inactive,inactive,inactive,inactive,inactive,inactive,inactive,,,inactive,,,inactive,inactive
OC1CCC(C2CCCCC2)CC1 (configuration not stated),inactive,inactive,,inactive,inactive,inactive,inactive,inactive,inactive,inactive,inactive,inactive,inactive,,,inactive,inactive,inactive,inactive,inactive
CCc1cccc(CC)c1NC(=O)CN(CC(=O)O)CC(=O)O,inactive,inactive,inactive,inactive,inactive,,inactive,inactive,,inactive,inactive,inactive,inactive,,,inactive,inactive,inactive,inactive,
O=C(O)[C@H](O)[C@@H](O)[C@H](O[C@@H]1O[C@H](CO)[C@H](O)[C@H](O)[C@H]1O)[C@H](O)CO,inactive,inactive,inactive,inactive,inactive,inactive,inactive,inactive,inactive,inactive,inactive,inactive,inactive,,,inactive,inactive,inactive,inactive,
CN1CCN2c3ccccc3Cc3ccccc3C2C1 (configuration not stated),inactive,inactive,inactive,inactive,inactive,inactive,inactive,inactive,,inactive,,inactive,,,inactive,,,inactive,inactive,
C#C[C@]1(OC(C)=O)CC[C@H]2[C@@H]3CCC4=C/C(=N/O)CC[C@@H]4[C@H]3CC[C@@]21CC,inactive,inactive,inactive,inactive,inactive,inactive,inactive,inactive,inactive,inactive,,inactive,2.11 µM (active),,,,inactive,inactive,0.422 µM (active),
O=c1[nH]c(=O)n([C@H]2C[C@H](O)[C@@H](CO)O2)cc1F,inactive,inactive,inactive,inactive,inactive,inactive,inactive,inactive,inactive,inactive,,inactive,inactive,,,,inactive,inactive,inactive,
CCCCCCCCCCCCOCCOCCOCCOCCOCCOCCOCCOCCOCCO,21.1 µM (active),6.68 µM (active),inactive,inactive,inactive,inactive,inactive,inactive,7.5 µM (active),,8.41 µM (active),13.3 µM (active),inactive,,,29.8 µM (active),23.7 µM (active),inactive,inactive,26.6 µM (active)
Cc1c(C)c2c(c(C)c1O)CC[C@@](C)(CCC[C@H](C)CCC[C@H](C)CCCC(C)C)O2,inactive,inactive,inactive,inactive,inactive,inactive,inactive,inactive,,inactive,inactive,inactive,inactive,,,inactive,inactive,inactive,inactive,inactive
O=C(O)c1cc(-c2ccc(F)cc2F)ccc1O,inactive,inactive,inactive,inactive,inactive,inactive,inactive,inactive,inactive,,,inactive,,,,,inactive,,,
Nc1nc2c(ncn2COCCO)c(=O)[nH]1,inactive,inactive,inactive,inactive,inactive,inactive,inactive,inactive,inactive,,,inactive,inactive,,,inactive,inactive,,inactive,inactive

# Reference: PubChem BioAssay (Tox21)
